Measured values published in PubChem BioAssay (NCI).
The panel holds about 83,000 compounds, 20% with a hit somewhere; the sample as a whole holds those more often.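 Cell lines were cultured in 96-well plates, exposed to a single compound concentration, and assessed for percent growth 48 hours later.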 A number with no mark means an inactive call. Activity calls are given as the source filed them. Rule for the calls: active = growth percent below 10; inactive = the rest.

Tests used:
Assay in all cases: NCI-60 one-dose screen, 48 h (100 = growth as untreated, 0 = no growth, -100 = all killed)
Conditions in all cases: 10 µM unless noted
HCT-15 colon = system: HCT-15 colon
HT29 colon = system: HT29 colon
SNB-75 CNS = system: SNB-75 CNS
SNB-19 CNS = system: SNB-19 CNS
U251 CNS = system: U251 CNS
PC-3 prostate = system: PC-3 prostate
SK-MEL-5 melanoma = system: SK-MEL-5 melanoma
UACC-62 melanoma = system: UACC-62 melanoma
LOX IMVI melanoma = system: LOX IMVI melanoma
SK-MEL-28 melanoma = system: SK-MEL-28 melanoma

SMILES	growth (HCT-15 colon)	growth (HT29 colon)	growth (SNB-75 CNS)	growth (SNB-19 CNS)	growth (U251 CNS)	growth (PC-3 prostate)	growth (SK-MEL-5 melanoma)	growth (UACC-62 melanoma)	growth (LOX IMVI melanoma)	growth (SK-MEL-28 melanoma)
C[C@@H](c1ccc2c(c1)[nH]c1ccc(Cl)cc12)c1nc2ccc(Cl)cc2[nH]1	90.1%	97.2%	74.2%	91.7%	92.1%	84.4%	95%	76.6%	85.4%	99.8%
C/C(=N\Nc1ccc(Cl)cn1)c1ccc2ccccc2n1	13.4%	16.3%	32.5%	24.7%	6.99% (active)	17.7%	-45% (active)	-7.97% (active)	2.73% (active)	17.5%
COc1ccc(CN2C(=O)/C(=C\C(=O)c3ccc(OCCN4CCCCC4)cc3)c3ccccc32)cc1	7.62% (active)	8.95% (active)	83.8%	84%	80%	81.4%	90.9%	73.5%	8.81% (active)	91.5%
C[C@H]1C[C@@H](n2cnc3c(N)nccc32)[C@H](O)[C@@H]1O	87.8%	89.2%	100%	82%	69.2%	110%	96.7%	98.7%	79.8%	88%
C#CCCCCCCC[C@@H]1OC(=O)[C@H]([C@@H](C)CC)NC(=O)[C@@H]([C@@H](C)CC)NC(=O)CC(=O)[C@@H]1C	97.3%	122%	80.9%	97.6%	105%	90.8%	102%	83%	92%	109%
CC(C)OCC1CO1 (centres undefined)	100%	103%	92.7%	99.7%	102%	106%	108%	98.9%	113%	110%
NCCCOc1cc(Cl)ccc1NC(=O)c1cc2ccccc2cc1OCCCN	4.32% (active)	-91.3% (active)	-90.9% (active)	34%	-93.2% (active)	-76.3% (active)	-86.4% (active)	26.4%	-81.3% (active)	-96.5% (active)
CC(=O)OC1CC2C3CCC4C[C@@H](NC(=O)C=C(C)C)CC[C@]4(C)C3CC[C@]2(C)[C@H]1C(C)N(C)C (some centres undefined)	-38.7% (active)	-20.9% (active)	8.51% (active)	49.2%	11.5%	13.1%	-95.2% (active)	-52.6% (active)	-15% (active)	-91.3% (active)
COC(=O)Nc1nc2ccc(C(=O)c3ccccc3N(C)C3COC3)cc2[nH]1	23.5%	9.07% (active)	16.4%	37.8%	21.4%	23%	22.6%	27%	30.8%	63.6%
Nc1cc(N)c2nc(-c3ccccc3)c(NCCc3ccc(Cl)c(Cl)c3)nc2c1	-87.7% (active)	-36.3% (active)	-33.7% (active)	-69.4% (active)	-100% (active)	-90.5% (active)	-99.1% (active)	-91.7% (active)	-91.5% (active)	-79.3% (active)
CCCCCCCCC(=O)Nc1ccc(O)cc1	94.6%	94.2%	76.8%	112%	91.4%	83.2%	96.7%	92.1%	84.8%	99.7%
CCCCS(=O)(=O)c1cc(Nc2ccc(O)c3c2C(=O)c2ccccc2C3=O)ccc1C	66.8%	51.5%	106%	66.7%	80.7%	80.7%	-13.5% (active)	32.8%	51.5%	71.5%
CCCCCCCCCCCCCCCCCCOP(=O)(O)O	107%	106%	97%	101%	101%	92.5%	99.2%	91.5%	–	111%
